# Measurements published in PubChem BioAssay.
# Calls of active or inactive are those of the source.
# Assays:
# [1] = system: PRMT1 (protein arginine N-methyltransferase 1); test: small molecules binding arginine methyltransferase PRMT1 – biochemical, small-molecule microarray, 635 nm fluorescence, primary screen (AID 1088); conditions: higher = more signal;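 also: binding of Prmt1 protein to compounds spotted on small-molecule microarray slides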
# [2] = growth effects on S. cerevisiae YJM789 – YJM789 clinical isolate, OD600, 24 h, basal, primary screen (AID 1089); conditions: higher = more signal, called active from +8 up or from −8 down;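 also: growth of clinical yeast isolate S. cerevisiae YJM 789 seeded 1000 cells per well; test concentration not given here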
# [3] = S. pombe growth modifiers, basal conditions – strain 972, OD600, 24 h, no modulator, primary screen (AID 1090);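 also: basal condition with compound alone and no growth modifier present; test concentration not given here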; conditions: S. pombe 972 growth, higher = more signal, called active from +8 up or from −8 down
# [4] = budding yeast growth modifiers under rapamycin – strain BY4716, OD600, 96 h, primary screen (AID 1091); also: test concentration not given here; conditions: S. cerevisiae BY4716 + rapamycin, higher = more signal, called active from +8 up or from −8 down
# [5] = molecular target: Torsin-1A-interacting protein 2 (Homo sapiens) (UniProt Q8NFQ8); test: small molecules binding lysate-expressed LULL1 – cell lysate, human LULL1 lysate, 635/667 nm fluorescence, primary screen (AID 1092); conditions: small-molecule microarray, hLULL1 lysate binding, 635 nm fluorescence; higher = more signal;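 also: probe is lysate of COS7 cells overexpressing human LULL1; score merges per-feature 667 nm fluorescence with signal-to-noise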
# [6] = optical density change of DRC41 E. coli – strain DRC41, OD650, 24 h, E. coli filamentation project, primary screen (AID 1093);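 also: MC1000 strain lacking acrAB efflux and sulA so SOS filamentation is blocked; test concentration not given here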; conditions: E. coli DRC41 growth, higher = more signal, called active from +8 up or from −8 down
# [7] = probe aLefty2 binding to arrayed compounds – biochemical, biotinylated probe, 635/667 nm fluorescence, primary screen (AID 1094); conditions: small-molecule microarray, higher = more signal;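 also: score merges spot fluorescence near 667 nm with spot signal-to-noise ratio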
# [8] = system: Noggin (protein binding on small-molecule microarray); test: small molecules binding Noggin protein – biochemical, 635/667 nm fluorescence, primary screen (AID 1095); conditions: 635 nm fluorescence, higher = more signal;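 also: score merges 667 nm feature fluorescence with signal to noise over triplicate slides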
# [9] = molecular target: Neurogenic locus notch homolog protein 3 (Homo sapiens) (UniProt Q9UM47); test: small molecules binding NOTCH3 protein – biochemical, 635/667 nm fluorescence, primary screen (AID 1096); conditions: small-molecule microarray, 635 nm fluorescence, higher = more signal
# [10] = probe aEGFR binding to arrayed compounds – biochemical, biotinylated probe, 635/667 nm fluorescence, primary screen (AID 1097); conditions: small-molecule microarray, higher = more signal;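 also: probe is a biotinylated anti-EGFR antibody binding compounds printed on slides; score combines fluorescence near 667 nm and signal to noise of each spot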
# [11] = system: Plasmodium falciparum Sir2 (PF13_0152, Sir2A); test: Plasmodium falciparum Sir2A binding compounds – biochemical, small-molecule microarray, 635 nm fluorescence, primary screen (AID 1098); conditions: fluorescence 635 nm, higher = more signal;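 also: score merges spot fluorescence intensity with its signal-to-noise ratio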
# [12] = probe aDKK1 binding to arrayed compounds – biochemical, biotinylated probe, 635/667 nm fluorescence, primary screen (AID 1099); conditions: small-molecule microarray, higher = more signal;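 also: score merges 667nm spot fluorescence with signal to noise across triplicate slides; reference of the scale not given here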
# [13] = probe aCHRDL2 binding to arrayed compounds – biochemical, biotinylated probe, 635/667 nm fluorescence, primary screen (AID 1100); conditions: small-molecule microarray, higher = more signal
# [14] = change in splice reporter luminescence, either direction, cell-based, HEK293, spliceosome inhibition project, primary screen (AID 1101); conditions: HEK293 splicing luciferase reporter, 24 h, higher = more signal, called active from +8 up or from −8 down;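 also: HEK293 cells carrying a splicing-competent luciferase reporter gene; test concentration not given here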
# [15] = molecular target: Fibroblast growth factor 10 (Homo sapiens) (UniProt O15520); test: compounds binding fibroblast growth factor 10 – biochemical, small-molecule microarray, 635 nm fluorescence, primary screen (AID 1102); conditions: FGF10 binding, fluorescence 635 nm, higher = more signal
# [16] = system: glycogen synthase kinase-3 (GSK3A per assay name; protocol says GSK3B); test: compounds binding glycogen synthase kinase-3 – biochemical, small-molecule microarray, 635 nm fluorescence, GSK3A, primary screen (AID 1103); conditions: fluorescence 635 nm, higher = more signal; also: the record names both GSK3A and GSK3B
# [17] = molecular target: Epidermal growth factor receptor (Homo sapiens) (UniProt P00533); test: compounds binding epidermal growth factor receptor – biochemical, small-molecule microarray, 635 nm fluorescence, primary screen (AID 1104); conditions: EGFR binding, higher = more signal;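 also: score merges 667 nm emission intensity with spot signal to noise over triplicate slides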
# [18] = molecular target: Follistatin-related protein 3 (Homo sapiens) (UniProt O95633); test: compounds binding follistatin-related protein 3 – biochemical, small-molecule microarray, 635 nm fluorescence, primary screen (AID 1105); conditions: FSTL3 binding, higher = more signal;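 also: score merges emission near 667 nm and signal to noise per printed spot across three slides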
# [19] = molecular target: Dickkopf-related protein 1 (Homo sapiens) (UniProt O94907); test: small molecules binding DKK1 protein – biochemical, small-molecule microarray, 635 nm fluorescence scan, primary screen (AID 1106); conditions: higher = more signal;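 also: score merges emission near 667 nm with signal to noise over three replicate slides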
# [20] = system: Inhibin beta A chain (activin A); test: small molecules binding activin A – biochemical, small-molecule microarray, 635 nm fluorescence scan, primary screen (AID 1107); conditions: INHBA, higher = more signal;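 also: mouse activin A protein probed at 4.33 µg/mL on printed slides; score merges bound-protein fluorescence near 667 nm with spot signal-to-noise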
# Chain of Fibroblast growth factor 10 (Homo sapiens) (O15520 whole entry, looked up): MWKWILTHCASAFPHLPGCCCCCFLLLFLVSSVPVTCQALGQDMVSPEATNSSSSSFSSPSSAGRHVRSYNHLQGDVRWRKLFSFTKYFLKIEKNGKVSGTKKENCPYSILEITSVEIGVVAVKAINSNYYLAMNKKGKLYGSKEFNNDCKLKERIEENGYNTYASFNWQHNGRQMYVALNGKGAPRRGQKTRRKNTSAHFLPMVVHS
# Chain of Dickkopf-related protein 1 (Homo sapiens) (O94907 whole entry, looked up): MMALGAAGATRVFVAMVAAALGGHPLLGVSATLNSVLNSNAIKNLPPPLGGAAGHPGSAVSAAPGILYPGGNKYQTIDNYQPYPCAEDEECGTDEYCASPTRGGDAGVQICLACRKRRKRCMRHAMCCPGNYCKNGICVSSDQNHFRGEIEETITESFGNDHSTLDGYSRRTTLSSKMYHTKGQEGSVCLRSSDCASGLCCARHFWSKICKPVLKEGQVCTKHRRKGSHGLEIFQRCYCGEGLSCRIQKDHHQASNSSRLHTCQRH
# Chain of Epidermal growth factor receptor (Homo sapiens) (P00533 whole entry, looked up): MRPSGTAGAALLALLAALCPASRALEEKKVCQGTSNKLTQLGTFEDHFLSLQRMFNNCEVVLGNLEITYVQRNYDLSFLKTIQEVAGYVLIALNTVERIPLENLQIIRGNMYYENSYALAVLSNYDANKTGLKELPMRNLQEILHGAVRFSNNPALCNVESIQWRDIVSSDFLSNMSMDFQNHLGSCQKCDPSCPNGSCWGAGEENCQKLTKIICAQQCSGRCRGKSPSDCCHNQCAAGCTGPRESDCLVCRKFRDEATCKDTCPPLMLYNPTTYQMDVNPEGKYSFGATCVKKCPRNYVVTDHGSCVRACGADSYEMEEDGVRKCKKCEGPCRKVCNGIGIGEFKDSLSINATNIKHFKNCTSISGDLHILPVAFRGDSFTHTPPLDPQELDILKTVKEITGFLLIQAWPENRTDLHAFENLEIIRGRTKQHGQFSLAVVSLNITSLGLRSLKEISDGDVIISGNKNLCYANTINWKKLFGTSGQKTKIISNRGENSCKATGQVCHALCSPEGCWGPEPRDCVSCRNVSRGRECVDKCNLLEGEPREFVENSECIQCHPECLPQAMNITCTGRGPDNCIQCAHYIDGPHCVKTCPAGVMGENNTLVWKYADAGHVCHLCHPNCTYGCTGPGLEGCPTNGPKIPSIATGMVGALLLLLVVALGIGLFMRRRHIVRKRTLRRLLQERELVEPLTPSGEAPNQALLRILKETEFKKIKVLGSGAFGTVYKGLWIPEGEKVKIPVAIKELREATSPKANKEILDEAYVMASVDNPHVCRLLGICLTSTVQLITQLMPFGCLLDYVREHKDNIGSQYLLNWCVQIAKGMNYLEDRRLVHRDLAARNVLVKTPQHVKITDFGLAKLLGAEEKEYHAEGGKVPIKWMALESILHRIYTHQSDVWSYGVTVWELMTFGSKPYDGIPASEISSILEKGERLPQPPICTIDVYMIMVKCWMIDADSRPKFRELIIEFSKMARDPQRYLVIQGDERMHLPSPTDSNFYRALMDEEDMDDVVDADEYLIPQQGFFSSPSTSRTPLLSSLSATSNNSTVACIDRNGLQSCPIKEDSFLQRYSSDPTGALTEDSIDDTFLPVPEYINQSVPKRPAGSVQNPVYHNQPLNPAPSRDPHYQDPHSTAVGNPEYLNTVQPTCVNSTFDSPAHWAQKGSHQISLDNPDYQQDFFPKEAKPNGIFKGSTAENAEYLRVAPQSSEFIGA
# Chain of Follistatin-related protein 3 (Homo sapiens) (O95633 whole entry, looked up): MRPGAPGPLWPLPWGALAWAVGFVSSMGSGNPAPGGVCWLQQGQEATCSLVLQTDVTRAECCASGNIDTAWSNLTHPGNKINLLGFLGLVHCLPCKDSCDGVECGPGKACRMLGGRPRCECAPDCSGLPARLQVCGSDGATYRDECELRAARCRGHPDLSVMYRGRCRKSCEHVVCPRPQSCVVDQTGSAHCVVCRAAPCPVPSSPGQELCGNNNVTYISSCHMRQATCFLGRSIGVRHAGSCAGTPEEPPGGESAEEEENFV
# Chain of Neurogenic locus notch homolog protein 3 (Homo sapiens) (Q9UM47 whole entry, looked up): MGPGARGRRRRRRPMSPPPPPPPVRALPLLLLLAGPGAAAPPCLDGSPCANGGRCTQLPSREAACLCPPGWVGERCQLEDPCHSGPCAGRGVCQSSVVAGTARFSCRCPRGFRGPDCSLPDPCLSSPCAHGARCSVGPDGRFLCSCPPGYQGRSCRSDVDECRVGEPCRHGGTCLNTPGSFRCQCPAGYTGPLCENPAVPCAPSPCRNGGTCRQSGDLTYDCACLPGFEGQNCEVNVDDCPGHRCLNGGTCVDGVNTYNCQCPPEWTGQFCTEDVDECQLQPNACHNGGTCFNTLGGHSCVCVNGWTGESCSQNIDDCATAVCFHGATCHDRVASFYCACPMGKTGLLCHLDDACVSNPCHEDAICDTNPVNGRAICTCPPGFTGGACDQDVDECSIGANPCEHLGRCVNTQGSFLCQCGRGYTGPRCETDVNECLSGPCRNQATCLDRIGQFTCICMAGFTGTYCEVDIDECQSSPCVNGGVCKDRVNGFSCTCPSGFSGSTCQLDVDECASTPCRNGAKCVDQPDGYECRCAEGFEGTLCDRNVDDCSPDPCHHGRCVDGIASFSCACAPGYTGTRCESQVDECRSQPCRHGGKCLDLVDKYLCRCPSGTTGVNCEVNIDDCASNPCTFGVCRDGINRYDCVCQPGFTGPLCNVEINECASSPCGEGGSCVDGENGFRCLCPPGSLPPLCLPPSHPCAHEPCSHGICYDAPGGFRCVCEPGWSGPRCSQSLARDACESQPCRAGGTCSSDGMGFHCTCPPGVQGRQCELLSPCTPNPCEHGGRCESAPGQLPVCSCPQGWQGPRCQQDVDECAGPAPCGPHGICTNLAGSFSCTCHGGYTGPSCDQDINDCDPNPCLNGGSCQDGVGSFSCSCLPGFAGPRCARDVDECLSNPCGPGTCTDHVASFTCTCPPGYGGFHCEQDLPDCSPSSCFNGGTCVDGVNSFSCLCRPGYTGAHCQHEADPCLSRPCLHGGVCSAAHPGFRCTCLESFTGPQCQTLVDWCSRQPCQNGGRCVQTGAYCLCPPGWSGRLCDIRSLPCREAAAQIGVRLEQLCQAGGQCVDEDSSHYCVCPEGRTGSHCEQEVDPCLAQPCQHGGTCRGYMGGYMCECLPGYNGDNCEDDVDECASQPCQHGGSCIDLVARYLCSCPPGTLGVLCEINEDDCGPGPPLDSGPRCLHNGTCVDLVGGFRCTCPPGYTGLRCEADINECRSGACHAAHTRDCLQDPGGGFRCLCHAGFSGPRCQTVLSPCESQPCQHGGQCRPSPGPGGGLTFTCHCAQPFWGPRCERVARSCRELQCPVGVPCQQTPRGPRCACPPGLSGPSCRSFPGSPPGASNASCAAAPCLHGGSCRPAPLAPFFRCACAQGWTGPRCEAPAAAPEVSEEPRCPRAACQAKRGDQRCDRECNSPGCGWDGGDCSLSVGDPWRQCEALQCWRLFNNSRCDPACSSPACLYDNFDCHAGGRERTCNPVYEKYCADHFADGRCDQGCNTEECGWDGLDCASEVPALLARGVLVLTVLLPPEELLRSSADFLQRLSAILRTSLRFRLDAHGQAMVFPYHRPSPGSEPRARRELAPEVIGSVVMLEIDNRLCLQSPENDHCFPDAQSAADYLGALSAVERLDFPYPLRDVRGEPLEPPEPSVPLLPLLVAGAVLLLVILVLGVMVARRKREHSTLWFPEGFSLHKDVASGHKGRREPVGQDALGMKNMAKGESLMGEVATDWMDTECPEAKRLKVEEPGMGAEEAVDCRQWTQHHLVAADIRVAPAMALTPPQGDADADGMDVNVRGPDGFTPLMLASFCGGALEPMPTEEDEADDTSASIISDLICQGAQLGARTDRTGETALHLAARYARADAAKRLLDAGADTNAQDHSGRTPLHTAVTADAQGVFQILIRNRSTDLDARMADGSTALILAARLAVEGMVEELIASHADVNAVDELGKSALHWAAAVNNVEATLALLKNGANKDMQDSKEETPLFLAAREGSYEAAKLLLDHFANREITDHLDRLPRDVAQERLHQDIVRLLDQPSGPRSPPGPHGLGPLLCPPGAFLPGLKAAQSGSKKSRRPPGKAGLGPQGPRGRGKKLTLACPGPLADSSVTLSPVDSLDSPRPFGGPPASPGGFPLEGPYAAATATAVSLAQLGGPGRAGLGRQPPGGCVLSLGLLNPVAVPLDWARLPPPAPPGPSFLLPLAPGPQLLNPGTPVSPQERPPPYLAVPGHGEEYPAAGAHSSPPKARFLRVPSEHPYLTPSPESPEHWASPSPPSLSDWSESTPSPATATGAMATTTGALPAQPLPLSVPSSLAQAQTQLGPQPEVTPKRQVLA
# Chain of Torsin-1A-interacting protein 2 (Homo sapiens) (Q8NFQ8 whole entry, looked up): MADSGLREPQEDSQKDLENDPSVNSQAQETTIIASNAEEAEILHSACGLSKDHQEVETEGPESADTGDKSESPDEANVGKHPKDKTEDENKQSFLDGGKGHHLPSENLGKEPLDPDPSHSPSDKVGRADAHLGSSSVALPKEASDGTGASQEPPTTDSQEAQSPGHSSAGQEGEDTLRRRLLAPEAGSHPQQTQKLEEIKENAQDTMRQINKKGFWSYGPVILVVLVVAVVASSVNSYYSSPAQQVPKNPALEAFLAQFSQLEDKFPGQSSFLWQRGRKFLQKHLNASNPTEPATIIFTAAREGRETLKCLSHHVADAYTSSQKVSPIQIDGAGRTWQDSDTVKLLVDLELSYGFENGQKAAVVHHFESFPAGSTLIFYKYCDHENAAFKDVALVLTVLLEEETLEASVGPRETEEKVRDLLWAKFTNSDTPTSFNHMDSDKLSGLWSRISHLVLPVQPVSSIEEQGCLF
Compound,composite z-score [1],z-score [2],z-score [3],z-score [4],composite z-score [5],z-score [6],composite z-score [7],composite z-score [8],composite z-score [9],composite z-score [10],composite z-score [11],composite z-score [12],composite z-score [13],z-score [14],composite z-score [15],composite z-score [16],composite z-score [17],composite z-score [18],composite z-score [19],composite z-score [20]
C[N+](C)(C)CCCCNC(=O)[C@H]1C[C@H]2C(=O)N[C@@H](Cc3ccccc3)C(=O)N2[C@H]1c1cccc(OCCO)c1,0.982,-0.0304 (inactive),0.351 (inactive),-1.82 (inactive),1.99,0.0648 (inactive),0.0899,1.88,1.02,0.256,1.59,0.104,-0.17,-0.161 (inactive),1.44,1.13,0.899,1.48,2.04,0.748
COC(=O)[C@H](Cc1ccccc1)N1CC2=CCCC=C[C@@H]2[C@H]1[C@H](O)Cc1ccccc1,0.438,-1.09 (inactive),-2.01 (inactive),-0.172 (inactive),0.626,-0.496 (inactive),-0.0632,1.15,0.215,-0.111,1.33,-0.192,-0.306,-0.477 (inactive),0.363,0.171,-0.244,0.525,0.29,0.702
NC(=O)N1C(=O)C2C(C1=O)C1C=C(CCCO)C2C(C2CC2)N1Cc1sc2ccccc2c1Cl (stereo not given),1.56,-0.425 (inactive),-2.48 (inactive),-1.63 (inactive),2.14,0.792 (inactive),0.0819,0.355,1.13,-0.0697,0.903,-0.129,0.256,1.01 (inactive),1.15,1.09,-0.271,0.808,0.158,0.303
C=C(CCCC)/C(=C/C[C@H](OC(C)=O)c1cccc(OCCO)c1)c1cnc2ccccc2c1,0.12,1.94 (inactive),0.924 (inactive),1.32 (inactive),-0.0488,0.442 (inactive),-0.116,-0.271,0.0799,-0.169,0.989,-0.149,-0.0497,-0.142 (inactive),-0.252,-0.31,0.228,0.234,0.0193,1.83
C=CCOC(=O)[C@@H]1[C@H]2C(=O)O[C@H](c3ccccc3)[C@H](c3ccccc3)N2[C@H](c2ccc(OCCOC(=O)[C@H]3C[C@H]4C(=O)NCC(=O)N4[C@H]3c3cccc(OCCO)c3)cc2)[C@@]12C(=O)Nc1ccc(I)cc12,1.54,0.787 (inactive),1.44 (inactive),3.6 (inactive),2.7,0.002 (inactive),-0.0809,0.963,1.1,0.0712,1.53,0.512,0.494,0.789 (inactive),0.742,1.36,0.725,1.23,1.11,0.118
COCCOC(=O)N1C(=O)[C@@]2(c3cc(C#CCNC(N)=O)ccc31)[C@H](C(=O)Nc1nc3ccccc3s1)[C@H]1C(=O)O[C@H](c3ccccc3)[C@H](c3ccccc3)N1[C@@H]2c1ccccc1OCCO,1.56,0.236 (inactive),1.81 (inactive),3.17 (inactive),1.11,1.17 (inactive),0.146,1.14,0.907,0.359,0.678,0.376,0.812,-0.549 (inactive),1.38,0.392,0.597,1.05,0.397,1.22
CCCN1C(=O)[C@]2(CCC(=O)OC(C)(C)C)N=C(c3ccc(OCCCO)cc3)O[C@@H]2c2ccccc21,1.52,-1.93 (inactive),-0.474 (inactive),1.5 (inactive),1.62,0.916 (inactive),0.151,1.37,0.571,-0.134,0.715,0.173,1.16,0.0554 (inactive),1.31,1.21,-0.413,0.299,-0.175,1.31
C=CC[C@]1(C(=O)NCC(O)CO)COC(c2ccc(OCCCO)cc2)=N1 (stereo not given in full),-0.726,0.26 (inactive),0.691 (inactive),0.959 (inactive),2.15,-0.363 (inactive),0.479,-0.415,-1.35,0.0444,-0.329,0.787,1.05,0.2 (inactive),-0.106,0.0993,-1.18,-0.865,-0.463,1.12
COC(=O)c1cccc([C@H]2OC(=CC(=O)OC(C)C)C[C@@H](c3cccc(C(=O)OC)c3)O2)c1,1.55,-0.132 (inactive),-2.24 (inactive),-1.39 (inactive),3.6,-0.259 (inactive),0.272,1.22,0.974,0.0297,1.26,0.515,0.284,0.599 (inactive),1.18,1.33,0.693,1.09,0.34,0.463
C=CCOC(=O)[C@H]1[C@@H]2C(=O)O[C@@H](c3ccccc3)[C@@H](c3ccccc3)N2[C@@H](c2ccc(OCCOC(=O)[C@@H]3C[C@@H]4C(=O)N[C@@H](CCCCNC(C)=O)C(=O)N4[C@@H]3c3cccc(OCCO)c3)cc2)[C@]12C(=O)Nc1ccccc12,1.54,0.591 (inactive),0.633 (inactive),2.18 (inactive),2.36,-0.471 (inactive),0.0636,1.34,1.06,-0.0103,1.43,0.171,0.042,0.736 (inactive),0.794,1.32,0.793,0.726,0.698,0.239
